The source made the active and inactive calls. Unless noted, how the calls were made is not given here.
How the values were obtained:
[1] = tested on: Wnt5a (protein binding on small-molecule microarray); experiment: small molecules binding Wnt5a protein – biophysical, small-molecule microarray, 635/667 nm fluorescence, primary screen (AID 1142); details: 635 nm fluorescence, higher = more signal;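 further: fluorescence read at 667 nm with signal to noise per printed feature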
[2] = ATP-based viability of Huh7 replicon cells – cell-based, CellTiter-Glo luminescence, basal, 48 h, cytotoxicity control for HCV replication inhibitor project, primary screen (AID 1143); details: higher = more signal, called active from +8 up or from −8 down;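 further: Huh7 hepatoma cells carrying a hepatitis C replication reporter with no stimulus; test concentration not given here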
[3] = Pseudomonas biofilm growth suppression – PAO1 strain, BacTiter-Glo luminescence, LB-PBS, primary screen (AID 1144); details: P. aeruginosa PAO1 biofilm, 12 h, higher = more signal
[4] = basal CRE-LacZ reporter activity in PC12 – cell-based, unstimulated, primary screen (AID 1145); details: no forskolin, luminescence, 4.5 h, higher = more signal, called active from +8 up or from −8 down
[5] = forskolin-driven CRE-LacZ activity in PC12 – cell-based, CRE-LacZ reporter, forskolin-stimulated, primary screen (AID 1146); details: luminescence, 4.5 h, higher = more signal, called active from +8 up or from −8 down;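 further: PC12 cells with 6xCRE LacZ reporter stimulated by forskolin 10 µM; beta-galactosidase reporter signal reflecting CREB driven transcription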
[6] = molecular target: Streptavidin (Streptomyces avidinii) (UniProt P22629); experiment: compounds binding control protein streptavidin – biophysical, small-molecule microarray, 635/667 nm fluorescence, artefact control for SMM compound annotation, primary screen (AID 1147); details: higher = more signal;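 further: signal reflects streptavidin binding to arrayed compounds as a control protein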
Sequence of Streptavidin (Streptomyces avidinii) (P22629 whole entry, looked up): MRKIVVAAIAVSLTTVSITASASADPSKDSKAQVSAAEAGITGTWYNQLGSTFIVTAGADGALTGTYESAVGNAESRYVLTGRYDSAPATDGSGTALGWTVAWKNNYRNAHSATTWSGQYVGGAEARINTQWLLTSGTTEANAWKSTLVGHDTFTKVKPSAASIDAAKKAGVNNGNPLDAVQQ

[7] = probe aInhba binding on compound microarray – biochemical, small-molecule microarray, 635/667 nm fluorescence, primary screen (AID 1148); details: higher = more signal;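 further: score merges 667nm spot fluorescence with signal-to-noise for antibody binding to printed compounds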
Torsin-1A (Homo sapiens) [8] = molecular target: Torsin-1A (Homo sapiens) (UniProt O14656); experiment: TOR1A wild-type binding on microarray – cell lysate, small-molecule microarray, lysate, 635/667 nm, primary screen (AID 1149); details: COS7 hTOR1A-WT lysate, 635 nm fluorescence, higher = more signal
Sequence of Torsin-1A (Homo sapiens) (O14656 whole entry, looked up): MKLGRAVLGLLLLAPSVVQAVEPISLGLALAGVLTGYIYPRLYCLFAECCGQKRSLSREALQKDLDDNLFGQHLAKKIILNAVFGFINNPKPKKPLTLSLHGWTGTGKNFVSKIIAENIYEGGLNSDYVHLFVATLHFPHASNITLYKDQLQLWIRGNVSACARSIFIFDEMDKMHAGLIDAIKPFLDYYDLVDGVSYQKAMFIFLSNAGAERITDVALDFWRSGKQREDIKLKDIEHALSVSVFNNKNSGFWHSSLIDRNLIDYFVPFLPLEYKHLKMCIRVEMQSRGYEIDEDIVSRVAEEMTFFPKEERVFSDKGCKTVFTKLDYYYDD

Torsin-1A (Homo sapiens) [9] = molecular target: Torsin-1A (Homo sapiens) (UniProt O14656); experiment: torsin A mutant lysate binding on microarrays – cell lysate, small-molecule microarray, COS7 lysate, 635/667 nm fluorescence, primary screen (AID 1150); details: COS7 hTOR1A mutant lysate, 635 nm fluorescence, higher = more signal;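 further: score pools 667 nm emission and signal to noise measuring lysate protein binding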
[10] = tested on: Sonic hedgehog protein (Shh); experiment: Sonic hedgehog microarray binding compounds – biochemical, small-molecule microarray, 635/667 nm fluorescence, primary screen (AID 1151); details: 635 nm fluorescence, higher = more signal;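 further: Shh protein binding to compounds spotted on small-molecule microarray slides; score combines spot fluorescence intensity with signal-to-noise across triplicate slides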
[11] = optical density shifts of acrAB sulA E. coli – strain DRC41, OD650, 48 h, E. coli filamentation inducer project, primary screen (AID 1152); details: higher = more signal, called active from +8 up or from −8 down;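 further: E. coli MC1000 strain DRC41 lacking acrAB efflux pump and sulA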
[12] = probe aLefty1 binding on compound microarray – biochemical, small-molecule microarray, 635/667 nm fluorescence, primary screen (AID 1153); details: higher = more signal;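 further: score merges spot fluorescence with signal-to-noise ratio from the scanned slide images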
[13] = plasmodial surface anion channel blockers, osmotic lysis – cell-based, P. falciparum Indochina, OD700, 1 h, primary screen (AID 1154); details: P. falciparum Indochina infected RBC osmotic lysis, higher = more signal, called active from +8 up or from −8 down
[14] = plasmodial surface anion channel blockers, osmotic lysis – cell-based, P. falciparum Indochina, OD700, 2 h, primary screen (AID 1155);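 further: lysis reports solute entry through the parasite surface anion channel PSAC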; details: P. falciparum Indochina infected erythrocytes, higher = more signal, called active from +8 up or from −8 down
[15] = changes in parasitized red cell lysis, either direction – P. falciparum Indochina, OD700, 3 h, PSAC antagonist project, primary screen (AID 1156); details: P. falciparum-infected erythrocytes, osmotic lysis, higher = more signal, called active from +8 up or from −8 down
[16] = plasmodial surface anion channel blockers, osmotic lysis – cell-based, P. falciparum Indochina, OD700, 18 h, primary screen (AID 1157); details: P. falciparum Indochina infected erythrocytes, osmotic lysis OD700, 18 h; higher = more signal, called active from +8 up or from −8 down
[17] = S6 kinase pathway phospho-S6 level changes – cell-based, A549, cytoblot, luminescence, serum-stimulated, primary screen (AID 1158); details: 5 h, higher = more signal;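 further: serum-stimulated A549 lung adenocarcinoma cells; signal is phosphorylated S6 detected by cytoblot immunostaining with HRP secondary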
[18] = molecular target: NADPH oxidase 2 (Homo sapiens) (UniProt P04839); experiment: compounds shifting NOX2 Amplex Red fluorescence – cell-based, HEK293-NOX2, PMA-stimulated, NOX inhibitor project, primary screen (AID 1159); details: 45 min, higher = more signal, called active from +8 up or from −8 down; further: test concentration not given here
Sequence of NADPH oxidase 2 (Homo sapiens) (P04839 whole entry, looked up): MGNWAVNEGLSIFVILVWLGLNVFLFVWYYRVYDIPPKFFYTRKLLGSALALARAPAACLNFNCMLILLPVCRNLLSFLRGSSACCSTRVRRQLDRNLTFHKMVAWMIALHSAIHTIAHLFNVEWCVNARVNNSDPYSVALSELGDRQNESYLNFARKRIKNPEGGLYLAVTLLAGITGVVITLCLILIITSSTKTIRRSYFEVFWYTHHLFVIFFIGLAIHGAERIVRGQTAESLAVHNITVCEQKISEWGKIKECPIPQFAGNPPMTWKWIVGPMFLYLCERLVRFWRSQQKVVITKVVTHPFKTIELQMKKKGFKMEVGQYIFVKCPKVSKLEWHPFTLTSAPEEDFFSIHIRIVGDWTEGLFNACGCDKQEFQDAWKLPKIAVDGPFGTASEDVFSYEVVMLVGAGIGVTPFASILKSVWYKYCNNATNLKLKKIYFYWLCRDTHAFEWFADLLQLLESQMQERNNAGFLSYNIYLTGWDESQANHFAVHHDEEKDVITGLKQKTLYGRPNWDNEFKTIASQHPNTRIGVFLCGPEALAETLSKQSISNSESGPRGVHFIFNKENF

[19] = molecular target: NADPH oxidase 4 (Homo sapiens) (UniProt Q9NPH5); experiment: compounds shifting NOX4 Amplex Red fluorescence – cell-based, HEK293-NOX4, tetracycline-induced, NOX inhibitor project, primary screen (AID 1160); details: HEK293-NOX4, Amplex Red H2O2 fluorescence, 45 min; higher = more signal, called active from +8 up or from −8 down
Sequence of NADPH oxidase 4 (Homo sapiens) (Q9NPH5 whole entry, looked up): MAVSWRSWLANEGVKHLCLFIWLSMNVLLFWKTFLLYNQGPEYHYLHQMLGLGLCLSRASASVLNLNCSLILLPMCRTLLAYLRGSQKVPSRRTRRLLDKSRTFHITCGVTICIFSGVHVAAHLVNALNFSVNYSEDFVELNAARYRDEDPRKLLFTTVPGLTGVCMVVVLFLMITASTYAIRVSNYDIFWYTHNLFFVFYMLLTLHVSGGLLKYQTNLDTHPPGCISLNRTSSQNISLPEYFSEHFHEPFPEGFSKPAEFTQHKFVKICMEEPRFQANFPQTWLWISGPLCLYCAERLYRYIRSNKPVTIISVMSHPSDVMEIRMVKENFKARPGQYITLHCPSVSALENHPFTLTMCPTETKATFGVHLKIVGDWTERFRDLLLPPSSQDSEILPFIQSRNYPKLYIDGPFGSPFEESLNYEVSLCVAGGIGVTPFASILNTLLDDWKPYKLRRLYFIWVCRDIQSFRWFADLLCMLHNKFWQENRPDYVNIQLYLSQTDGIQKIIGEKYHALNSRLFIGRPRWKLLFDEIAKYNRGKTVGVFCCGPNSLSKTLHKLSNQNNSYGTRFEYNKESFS

[20] = molecular target: NADPH oxidase 5 (Homo sapiens) (UniProt Q96PH1); experiment: compounds shifting NOX5 Amplex Red fluorescence – cell-based, HEK293-NOX5, NOX inhibitor project, primary screen (AID 1161); details: HEK293-NOX5, ionomycin, 45 min, higher = more signal
Sequence of NADPH oxidase 5 (Homo sapiens) (Q96PH1 whole entry, looked up): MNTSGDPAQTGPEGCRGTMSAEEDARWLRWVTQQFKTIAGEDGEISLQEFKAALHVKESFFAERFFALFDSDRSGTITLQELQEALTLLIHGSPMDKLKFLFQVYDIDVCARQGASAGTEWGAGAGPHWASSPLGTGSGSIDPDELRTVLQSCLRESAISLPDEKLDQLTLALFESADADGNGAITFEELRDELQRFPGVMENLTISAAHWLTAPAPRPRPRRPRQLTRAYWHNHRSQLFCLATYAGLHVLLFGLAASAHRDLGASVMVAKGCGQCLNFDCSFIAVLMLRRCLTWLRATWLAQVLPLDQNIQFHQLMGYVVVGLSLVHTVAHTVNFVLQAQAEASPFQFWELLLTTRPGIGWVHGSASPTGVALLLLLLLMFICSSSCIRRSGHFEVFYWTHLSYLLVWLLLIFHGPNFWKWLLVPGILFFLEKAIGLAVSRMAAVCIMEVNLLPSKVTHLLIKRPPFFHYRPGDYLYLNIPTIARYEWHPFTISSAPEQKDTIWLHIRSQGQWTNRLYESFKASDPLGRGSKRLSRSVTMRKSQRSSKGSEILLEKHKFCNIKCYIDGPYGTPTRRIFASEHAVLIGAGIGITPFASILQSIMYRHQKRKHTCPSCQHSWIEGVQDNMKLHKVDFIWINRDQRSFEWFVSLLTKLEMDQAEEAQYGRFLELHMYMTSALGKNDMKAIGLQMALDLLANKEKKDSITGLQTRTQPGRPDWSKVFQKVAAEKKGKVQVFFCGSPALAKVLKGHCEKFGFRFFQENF

| Structure (SMILES) | composite z-score [1] | z-score [2] | z-score [3] | z-score [4] | z-score [5] | composite z-score [6] | composite z-score [7] | composite z-score (Torsin-1A (Homo sapiens) [8]) | composite z-score (Torsin-1A (Homo sapiens) [9]) | composite z-score [10] | z-score [11] | composite z-score [12] | z-score [13] | z-score [14] | z-score [15] | z-score [16] | z-score [17] | z-score [18] | z-score [19] | z-score [20] |
| --- | --- | --- | --- | --- | --- | --- | --- | --- | --- | --- | --- | --- | --- | --- | --- | --- | --- | --- | --- | --- |
| CCOC(=O)[C@H](Cc1ccccc1)NC(=O)CCC1CC(OC(=O)NCCc2ccc(F)cc2)CC2(CCCC(COC(=O)NCCOC)O2)O1 (stereo not given in full) | 1.58 | -0.326 (inactive) | -0.852 (inactive) | 0.473 (inactive) | -0.728 (inactive) | 1.19 | 0.122 | 0.998 | 0.753 | 0.784 | 0.602 (inactive) | -0.0468 | 19.4 (active) | 4.99 (inactive) | 0.486 (inactive) | 0.737 (inactive) | 0.011 | 0.188 (inactive) | 0.251 (inactive) | 0.0245 |
| O=C1[C@H]2[C@H]3[C@H](O)[C@H](O)CC(=NOC[C@@H](O)COCc4ccco4)[C@@H]3CC[C@H]2C(=O)N1C[C@@H]1CCCO1 | 0.149 | 0.0304 (inactive) | 0.835 (inactive) | -0.207 (inactive) | -0.0793 (inactive) | -0.0625 | -0.263 | 3.22 | 3.3 | 1.59 | 0.916 (inactive) | -0.0061 | 2.05 (inactive) | 0.544 (inactive) | -0.0602 (inactive) | 0.329 (inactive) | -0.605 | 0.222 (inactive) | 0.374 (inactive) | 0.382 |
| C[C@@H](c1ccccc1)N1C(=O)[C@H]2[C@H]3[C@H](O)[C@H](O)CC(=O)[C@H]3CC[C@H]2C1=O | 0.0027 | -0.273 (inactive) | 0.257 (inactive) | -0.113 (inactive) | 0.209 (inactive) | 0.182 | -0.145 | 0.0683 | 0.452 | 0.374 | 0.477 (inactive) | -0.196 | -0.74 (inactive) | 0.0593 (inactive) | -0.105 (inactive) | 0.0091 (inactive) | 0.297 | -0.522 (inactive) | 0.05 (inactive) | 0.811 |
| COC(=O)CC=C[C@@H](C)[C@@H](C=NO[C@@H]1O[C@H](COC(C)=O)[C@@H](OC(C)=O)[C@H](OC(C)=O)[C@H]1OC(C)=O)OC | 0.359 | 0.36 (inactive) | -0.743 (inactive) | 0.834 (inactive) | 0.0774 (inactive) | -0.769 | -0.165 | 0.698 | 0.32 | 0.0568 | -0.477 (inactive) | 0.142 | 0.683 (inactive) | 0.547 (inactive) | -0.193 (inactive) | 0.416 (inactive) | -0.474 | 1.26 (inactive) | 0.729 (inactive) | 0.688 |

— PubChem BioAssay
